Among all 100,000 compounds or so, about 4,200 (4.2%) were called active. The list comes from a sample in which actives are over-represented; it also holds similar structures and randomly drawn compounds. Values without a mark were called inactive.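 Rule for the calls: active = single-dose well whose peak fluorescence ratio is a statistical outlier from its plate by either plate-standardised score or position-corrected B-score; inactive = the rest.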

The assay deals with Voltage-dependent T-type calcium channel subunit alpha-1H (Homo sapiens) (UniProt O95180). The assay is described as follows: Cav3.2 calcium influx blockers – cell-based, Fluo-4 calcium fluorescence, FDSS, MLSMR library, primary screen (AID 449739). The note with it: Cav3.2-expressing cells, at 10 µM, hits give low values.
Chain of Voltage-dependent T-type calcium channel subunit alpha-1H (Homo sapiens) (O95180 whole entry, looked up): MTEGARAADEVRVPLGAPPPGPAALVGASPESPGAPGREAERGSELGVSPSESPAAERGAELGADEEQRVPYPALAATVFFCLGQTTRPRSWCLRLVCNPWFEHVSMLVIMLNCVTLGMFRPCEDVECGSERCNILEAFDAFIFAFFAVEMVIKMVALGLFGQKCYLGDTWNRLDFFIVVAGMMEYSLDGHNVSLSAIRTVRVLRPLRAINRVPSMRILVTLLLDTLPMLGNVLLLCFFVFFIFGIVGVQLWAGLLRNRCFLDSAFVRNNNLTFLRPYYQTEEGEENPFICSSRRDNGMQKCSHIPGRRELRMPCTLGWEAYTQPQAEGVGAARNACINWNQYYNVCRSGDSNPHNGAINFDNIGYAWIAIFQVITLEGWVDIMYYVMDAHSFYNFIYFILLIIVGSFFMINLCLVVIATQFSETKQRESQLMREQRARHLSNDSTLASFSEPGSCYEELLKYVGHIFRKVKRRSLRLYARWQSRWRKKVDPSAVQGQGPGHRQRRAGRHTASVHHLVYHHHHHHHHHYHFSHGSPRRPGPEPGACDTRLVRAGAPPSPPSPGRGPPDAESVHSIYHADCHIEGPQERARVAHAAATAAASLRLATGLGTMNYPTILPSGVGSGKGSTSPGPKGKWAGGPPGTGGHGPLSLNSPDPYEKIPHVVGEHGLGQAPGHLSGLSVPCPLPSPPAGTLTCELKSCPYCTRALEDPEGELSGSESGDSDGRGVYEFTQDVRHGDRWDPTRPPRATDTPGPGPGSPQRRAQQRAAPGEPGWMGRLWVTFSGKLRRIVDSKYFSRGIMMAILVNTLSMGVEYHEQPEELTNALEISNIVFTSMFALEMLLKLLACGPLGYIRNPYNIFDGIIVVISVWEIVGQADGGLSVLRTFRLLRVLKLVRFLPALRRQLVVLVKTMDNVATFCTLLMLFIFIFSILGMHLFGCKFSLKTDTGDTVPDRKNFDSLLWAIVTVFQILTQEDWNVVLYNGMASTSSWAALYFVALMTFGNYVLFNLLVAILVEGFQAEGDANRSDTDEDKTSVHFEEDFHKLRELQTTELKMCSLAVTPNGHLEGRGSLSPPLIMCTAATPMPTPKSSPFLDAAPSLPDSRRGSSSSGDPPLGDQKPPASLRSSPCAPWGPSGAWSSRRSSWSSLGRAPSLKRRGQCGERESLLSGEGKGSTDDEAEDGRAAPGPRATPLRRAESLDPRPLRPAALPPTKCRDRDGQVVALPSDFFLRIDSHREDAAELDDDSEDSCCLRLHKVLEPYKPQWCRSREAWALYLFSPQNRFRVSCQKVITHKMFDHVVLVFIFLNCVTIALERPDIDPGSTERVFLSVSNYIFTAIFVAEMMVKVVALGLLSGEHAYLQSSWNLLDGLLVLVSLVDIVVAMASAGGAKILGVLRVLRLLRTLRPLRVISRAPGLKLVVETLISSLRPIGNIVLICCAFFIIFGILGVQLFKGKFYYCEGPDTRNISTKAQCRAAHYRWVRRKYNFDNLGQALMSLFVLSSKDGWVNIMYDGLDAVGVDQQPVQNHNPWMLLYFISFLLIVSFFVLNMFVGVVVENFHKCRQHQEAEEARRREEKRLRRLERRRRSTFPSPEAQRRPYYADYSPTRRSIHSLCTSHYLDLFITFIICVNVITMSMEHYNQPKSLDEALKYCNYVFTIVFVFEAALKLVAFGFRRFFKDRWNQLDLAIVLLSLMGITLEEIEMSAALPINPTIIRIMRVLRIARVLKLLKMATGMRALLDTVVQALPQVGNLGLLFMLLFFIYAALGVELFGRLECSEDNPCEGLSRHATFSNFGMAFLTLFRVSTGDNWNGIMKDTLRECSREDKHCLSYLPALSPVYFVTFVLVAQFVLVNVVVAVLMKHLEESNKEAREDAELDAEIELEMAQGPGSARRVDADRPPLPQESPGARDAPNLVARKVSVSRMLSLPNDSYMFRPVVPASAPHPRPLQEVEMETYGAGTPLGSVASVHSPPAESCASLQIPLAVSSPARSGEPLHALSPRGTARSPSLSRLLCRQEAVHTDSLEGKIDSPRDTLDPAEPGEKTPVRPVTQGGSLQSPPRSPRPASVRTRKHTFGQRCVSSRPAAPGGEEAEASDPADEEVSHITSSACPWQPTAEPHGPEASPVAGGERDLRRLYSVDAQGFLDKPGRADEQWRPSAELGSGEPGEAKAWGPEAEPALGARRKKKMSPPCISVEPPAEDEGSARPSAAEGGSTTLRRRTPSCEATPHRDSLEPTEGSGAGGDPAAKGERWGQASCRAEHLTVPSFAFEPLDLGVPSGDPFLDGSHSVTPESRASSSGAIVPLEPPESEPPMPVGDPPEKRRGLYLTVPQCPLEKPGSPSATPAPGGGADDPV
As for `COc1ccc(NC(=O)CSc2nc(N)c(-c3ccccc3)c(=O)[nH]2)cc1`, the B-score is 0.0212. For the molecule `O=C1CC2(CCCC2)Oc2ccc(Cl)cc21`, the B-score was -0.0281. On to `CCOc1ccc(NC(=O)CC2NCCNC2=O)cc1` (stereo not drawn), for which the B-score is 0.0128. For `COc1ccc(C(c2nnnn2C2CCCCC2)N2CCN(c3ccccc3F)CC2)cc1` (stereo not drawn), the B-score is -6.41 (active). For the molecule `CC(C)(C)c1ccc(C(=O)NNC(=O)Cc2ccccc2)cc1`, the B-score is 0.185. `CN(c1ccccc1)c1ccc(/C=c2\s/c(=C(/C#N)C(=O)C(C)(C)C)n(Cc3ccco3)c2=O)cc1`: the B-score was -7.8 (active). As for `COc1ccc(C(=O)Nc2ncc3c(n2)-c2ccccc2CC3)cc1`, the B-score is 0.00103. With `CC(C)(C)NS(=O)(=O)c1ccc(NC(=O)NC2CCCCC2)cc1` the figure was -0.833; with `COc1cccc(Nc2nnc(SCC(=O)N3CC(C)OC(C)C3)s2)c1` (stereo not drawn), -4.05 (active). With `Cc1sc(NC(=S)NC(=O)c2cccs2)nc1-c1ccc(CC(C)C)cc1` the figure was -0.0675. Consider `CCNC(=S)N1CCN(C(=O)c2ccco2)CC1`, for which the B-score is -0.0983. Consider `CC(C)(C)c1ccc(C(=O)NCCC(=O)NCc2ccco2)cc1`, for which the B-score was -0.22. The figure for `CC(C)(C)n1nnnc1C(c1ccc(F)cc1)N1CCN(Cc2ccc3c(c2)OCO3)CC1` (stereo not drawn) is -3.16; for `O=C(Cc1ccc(S(=O)(=O)N2CCOCC2)s1)NCCC(c1ccccc1)c1ccccc1` it is -6.74 (active). As to `Cc1ccc2c(c1)-c1c(ssc1=S)C(C)(C)N2C(=O)CN1C(=O)c2ccccc2C1=O`, the B-score was -1.31.

As to `COc1ccc(OC)c(NC(=O)CN2CCN(C(=O)c3ccco3)CC2)c1`, the B-score is 1.23. With `NC(N)=NCCCc1cn(CC(=O)N2CCNCC2)nn1` the figure was 0.0996. With `O=C1CCC(=O)N(O)CCCCCNC(=O)CCC(=O)N(O)CCCCCNC(=O)CCC(=O)N(O)CCCCCN1` the figure was 0.127; with `CCCCOC(=O)c1ccc(N2C(=O)CC(N3CCN(C/C=C/c4ccccc4)CC3)C2=O)cc1` (stereo not drawn), -6.05 (active). Take `Cc1cc2cc3c(N)[nH]nc3nc2cc1C`: the B-score is 0.083. With `O=C(CSC1=Nc2ccccc2C2=NC(CC(=O)NCc3ccco3)C(=O)N12)NCc1ccco1` (stereo not drawn) the figure was 0.442; with `COc1ccc(N2CCN(C(=O)CCc3nc(-c4ccc(C)cc4)no3)CC2)cc1`, -3.49 (active); with `O=C(COc1ccc(Cl)cc1)NCCC1=CCCCC1`, -2.12. Take `CCc1ccc2ncc(C(=O)c3ccccc3)c(N3CCOCC3)c2c1`: the B-score is -0.907. The figure for `Brc1ccc(C2=CC(c3ccco3)n3ncnc3N2)cc1` (stereo not drawn) is -4.77 (active); for `COC(=O)CCCC1=CC2=CC(=O)C(C)(OC(=O)c3cccs3)C(=O)C2=CN1c1cccc(C#N)c1` (stereo not drawn) it is 0.181.

For the molecule `CCCc1[nH]nc2c1C(c1ccc(OC)c(Cn3nc(C)c(Br)c3C)c1)C(C#N)=C(N)O2` (stereo not drawn), the B-score is -0.964.

As for `COC(=O)CN1C(C)=Nc2ccc(Br)cc2C1c1ccccc1` (stereo not drawn), the B-score was -0.737. With `Nc1c(-c2cccc(Cl)c2)cnn1-c1cccc([N+](=O)[O-])c1` the figure was -4.85 (active). Regarding `CCOC(=O)C1Cn2c(nc3c(c2=O)C(C)(CC)Cc2ccccc2-3)S1` (stereo not drawn), the B-score is -9.41 (active).

Take `N=c1c2c(-c3ccccc3)c(-c3ccccc3)oc2ncn1Cc1ccco1`: the B-score was -2.43. Take `CCCC(=O)NC(C)C(c1cccs1)N1CCN(c2ccccc2)CC1` (stereo not drawn): the B-score is -0.0337. With `COc1ccc(C(C(O)C(=O)c2c[nH]c3ccccc23)N2CCN(c3ccccc3)CC2)cc1` (stereo not drawn) the figure was -6.38 (active); with `Cc1ccccc1NC(=S)Nc1cccc([N+](=O)[O-])c1`, -0.107; with `N=c1c2c(-c3ccccc3)c(-c3ccccc3)n(Cc3ccccc3)c2ncn1CCCO`, -7.3 (active). With `Cc1nn(C)c(Oc2ccccc2)c1CCNS(=O)(=O)c1ccc(F)cc1` the figure was -1.06; with `CCOC(=O)c1sc2nc(SC)nc(-c3ccccc3)c2c1N`, -0.0983.

`O=C(CN1CCN(c2ncc(C(F)(F)F)cc2Cl)CC1)Nc1ccc2c(c1)OCO2`: the B-score is -1.4. As for `O=C(Nc1ccc2c(c1)OCCO2)c1ccc(Cl)c(S(=O)(=O)N2CCCCC2)c1`, the B-score was -1.46. The figure for `CCOC(=O)c1ccc(N2C(=O)CC(N(C)Cc3ccccc3)C2=O)cc1` (stereo not drawn) is 0.0731.

Turning to `O=c1cc(CO)oc(C(Nc2cccc(C(F)(F)F)c2)c2ccccn2)c1O` (stereo not drawn), the B-score was -0.112. With `O=C(/C=C\NCC(=O)c1ccccc1)c1ccccc1` the figure was 0.368. With `Cc1cn(C)c(=O)n(C)c1=O` the figure was 0.776; with `COc1ccc(Cl)cc1NC(=O)CN(C)C(=O)CNC(=O)C12CC3CC(CC(C3)C1)C2`, -3.51 (active); with `C#CCCOC(=O)N1C2=NC(C(=O)OC)=C(C(=O)OC)[C@@H]3N(C)c4ccc(OC)cc4[C@]23C[C@H]1C(=O)OC`, 0.061.

Turning to `CCOC(=O)CN1C(=O)C(=O)c2cc(C)ccc21`, the B-score was 0.0584.

As to `O=C(c1ccc(F)cc1)c1c[nH]c(C(=O)NCc2cccnc2)c1`, the B-score was 1.02. Regarding `O=C(CN1CCN(C2CCCCC2)CC1)Nc1ccccc1N1CCCCC1`, the B-score was -0.124. Take `CCCCCCCCOC1OC(CO)C(O)C(O)C1NC(C)=O` (stereo not drawn): the B-score is 0.195. The figure for `CCCCCCCCCCCCN1[C@@H](CC(C)=O)c2cc(F)cc(F)c2S1(=O)=O` is -0.475; for `CCc1nnc(NC(=O)CSc2nnc(Cc3ccccc3)n2-c2ccc(OC)cc2)s1` it is -1.29. With `C#CCO[C@@H]1C[C@H](n2cnc3c(=O)[nH]c(NC(=O)C(C)C)nc32)O[C@@H]1CO` the figure was 0.0144; with `Cc1ccc(NC(=O)C2CC(c3ccc(F)cc3)=NO2)cc1` (stereo not drawn), 0.0436; with `CNC(=O)c1[nH]cnc1C(=O)N[C@@H](CC(C)C)C(=O)OC(C)(C)C`, 0.371. With `FC(F)(F)c1cccc(NC(=S)Nc2cccc(Cl)c2)c1` the figure was -7.17 (active); with `CCOC(=O)CSC1=C(C#N)C(c2ccco2)C(C(=O)OCc2ccccc2)=C(C)N1` (stereo not drawn), -3.01. For the molecule `CC(=O)NS(=O)(=O)c1ccc(NC(=O)/C=C/c2ccccc2Cl)cc1`, the B-score is -1.8. With `Cc1nnc(NC(=O)Nc2ccc(Cl)c(Cl)c2)s1` the figure was -0.569.

For the origin of these results see PubChem BioAssay AID449739 (Vanderbilt High Throughput Screening Facility, 2010).
